Laboratory results taken from PubChem BioAssay (Tox21).
Values joined by “and” are separate entries in the source; they are usually repeats but may differ in a detail not shown here. Equal entries are not always repeated. Inconclusive results are not listed. A call without a number means that no potency is given here. Some compounds were tested as several samples or in several runs, with calls that do not always agree. Active and inactive are the calls of the source. Unless noted, calls come from the whole dose curve; as a rule, active = well fitted curve in the direction sought with a large enough effect in the repeat runs; inconclusive = weak or mixed curves; inactive = no such curve, though single readings can be large; an effect the other way counts as inactive or inconclusive.

Tests used:
[1] = qHTS assay to identify aromatase inhibitors - cell viability counter screen (AID 743084);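 note: cells stimulated with testosterone during compound exposure; nearly all actives have a fitted effect of over 55% in size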
[2] = biological target: Aryl hydrocarbon receptor (Homo sapiens) (UniProt P35869); test: qHTS assay to identify small molecule that activate the aryl hydrocarbon receptor (AhR) signaling pathway (AID 743085); note: nearly all actives have a fitted effect of over 15% in size; note: potency is the fitted concentration of half-maximal effect;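 for activation: HG2L7.5c1 human HepG2 liver cells with stably integrated DRE-driven firefly reporter; series mostly up to about 70 µM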
Aryl hydrocarbon receptor (Homo sapiens), sequence (P35869 whole entry, looked up): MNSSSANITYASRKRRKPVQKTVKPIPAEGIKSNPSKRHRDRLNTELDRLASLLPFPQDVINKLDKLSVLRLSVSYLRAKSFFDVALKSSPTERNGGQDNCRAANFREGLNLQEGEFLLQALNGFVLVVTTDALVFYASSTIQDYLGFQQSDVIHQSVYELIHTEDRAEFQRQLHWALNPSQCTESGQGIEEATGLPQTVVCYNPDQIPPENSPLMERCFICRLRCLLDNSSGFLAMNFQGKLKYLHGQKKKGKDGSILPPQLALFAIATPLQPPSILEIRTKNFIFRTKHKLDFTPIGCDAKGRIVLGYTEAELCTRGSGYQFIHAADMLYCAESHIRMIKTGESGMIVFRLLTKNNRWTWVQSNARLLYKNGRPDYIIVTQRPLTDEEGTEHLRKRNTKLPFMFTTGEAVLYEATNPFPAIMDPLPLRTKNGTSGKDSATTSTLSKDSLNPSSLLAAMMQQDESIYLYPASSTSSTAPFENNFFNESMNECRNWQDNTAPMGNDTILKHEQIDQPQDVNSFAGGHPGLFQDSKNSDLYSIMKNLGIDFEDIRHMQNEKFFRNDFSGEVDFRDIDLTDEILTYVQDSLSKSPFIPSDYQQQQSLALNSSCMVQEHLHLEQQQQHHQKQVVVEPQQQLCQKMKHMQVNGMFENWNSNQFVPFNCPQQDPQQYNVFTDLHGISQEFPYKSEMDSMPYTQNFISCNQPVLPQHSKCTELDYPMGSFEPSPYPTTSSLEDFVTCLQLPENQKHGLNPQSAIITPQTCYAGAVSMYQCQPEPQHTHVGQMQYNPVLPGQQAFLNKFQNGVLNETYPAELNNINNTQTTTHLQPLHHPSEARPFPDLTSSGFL
Method in brief: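 24 h compound exposure, 37C, HepG2-derived HG2L7.5c1 cells with DRE-responsive luciferase. Readouts: fluorescence viability, then luminescence at room temperature after 30 min.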

[3] = qHTS assay to identify small molecule that activate the aryl hydrocarbon receptor (AhR) signaling pathway - cell viability counter screen (AID 743086);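 note: HepG2 liver cells carrying the AhR DRE luciferase reporter; series mostly up to about 70 µM; nearly all actives have a fitted effect of over 45% in size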
Method in brief: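 HepG2-AhR-luc (HG2L7.5c1) cells, 4000/well, were preincubated 5 h at 37C, exposed to compound in qHTS format for 24 hr at 37C, then given CellTiter-Fluor for 30 min; viability was read as fluorescence in the reporter wells.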

[4] = biological target: Peroxisome proliferator-activated receptor gamma (Homo sapiens) (UniProt P37231); test: qHTS assay to identify small molecule agonists of the peroxisome proliferator-activated receptor gamma (PPARg) signaling pathway (AID 743094; active = well fitted activation curve with a large enough effect in the signal ratio in the repeat runs, not every such curve was filed as active; the % refers to the signal ratio; note: potency is the fitted concentration of half-maximal effect)
Peroxisome proliferator-activated receptor gamma (Homo sapiens), sequence (P37231 whole entry, looked up): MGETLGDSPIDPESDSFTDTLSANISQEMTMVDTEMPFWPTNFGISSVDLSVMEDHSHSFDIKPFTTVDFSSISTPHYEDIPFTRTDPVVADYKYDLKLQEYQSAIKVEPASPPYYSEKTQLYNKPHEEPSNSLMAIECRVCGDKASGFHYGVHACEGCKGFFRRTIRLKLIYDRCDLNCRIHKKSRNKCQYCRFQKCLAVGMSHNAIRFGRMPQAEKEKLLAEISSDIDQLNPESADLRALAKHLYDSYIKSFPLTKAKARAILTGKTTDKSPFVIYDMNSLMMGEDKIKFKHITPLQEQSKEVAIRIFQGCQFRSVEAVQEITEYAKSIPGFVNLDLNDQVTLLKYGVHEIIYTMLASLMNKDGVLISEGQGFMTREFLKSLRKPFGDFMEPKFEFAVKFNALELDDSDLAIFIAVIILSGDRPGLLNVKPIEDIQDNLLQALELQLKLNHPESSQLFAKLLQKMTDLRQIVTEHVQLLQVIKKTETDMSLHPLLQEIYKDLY
Method in brief: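 GeneBLAzer PPARg UAS-bla HEK293H cells were plated, rested 5 h, then exposed to compounds for 17 h at 37C. Beta-lactamase activity was read by LiveBLAzer B/G FRET substrate fluorescence after 1 h at room temperature.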

[5] = biological target: Peroxisome proliferator-activated receptor gamma (Homo sapiens) (UniProt P37231); test: qHTS assay to identify small molecule antagonists of the peroxisome proliferator-activated receptor gamma (PPARg) signaling pathway (AID 743191; calls by dose curve; note: nearly all actives have a fitted effect of over 30% in size; note: potency is the fitted concentration of half-maximal effect)
Method in brief: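 GeneBLAzer PPARg UAS-bla HEK293H cells carrying a UAS-driven beta-lactamase reporter were plated at 3000 cells/well, preincubated 5 h at 37C, then given compound for 17 h at 37C; LiveBLAzer B/G FRET substrate was read after 1 h at room temperature.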

[6] = qHTS assay to identify small molecule antagonists of the peroxisome proliferator-activated receptor gamma (PPARg) signaling pathway - cell viability counter screen (AID 743194); note: nearly all actives have a fitted effect of over 55% in size
Method in brief: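 PPARg-UAS-bla HEK293H cells were plated, rested 5 h at 37 C, then treated with compounds plus rosiglitazone (50 nM final) for 17 h at 37 C; viability was then read by CellTiter-Glo luminescence after 30 min at room temperature.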

[7] = qHTS assay for small molecule agonists of the antioxidant response element (ARE) signaling pathway (AID 743202; active = well fitted activation curve with a large enough effect in the signal ratio in the repeat runs, not every such curve was filed as active; the % refers to the signal ratio; note: potency is the fitted concentration of half-maximal effect)
Method in brief: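 Compounds delivered in DMSO to ARE-bla HepG2 cells (2,000 cells/well, pre-incubated 5 h) and left 16 h at 37 C. LiveBLAzer B/G FRET substrate then added for 2 h at RT before fluorescence reading.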

[8] = qHTS assay for small molecule activators of the heat shock response signaling pathway - cell viability counter screen (AID 743209); note: nearly all actives have a fitted effect of over 50% in size
Method in brief: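 HSE-bla HeLa cells plated overnight, then exposed to Tox21 compounds (23 nL in DMSO) for 5 h at 37 C. After the bla reporter read, CellTiter-Glo was added in the same wells and luminescence read after 30 min at room temperature.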

[9] = qHTS assay for small molecule activators of the heat shock response signaling pathway (AID 743210; active = well fitted activation curve with a large enough effect in the signal ratio in the repeat runs, with a control signal flat, not every such curve was filed as active; the % refers to the signal ratio;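 note: HeLa cells with beta-lactamase reporter driven by heat shock elements; series mostly up to about 63 µM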)
Method in brief: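 Reporter gene assay: HeLa cells stably bearing an HSE-bla construct, compound treatment 5 h at 37 C, LiveBLAzer substrate 2.5 h at RT, fluorescence intensity.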

[10] = qHTS assay to identify small molecule agonists of the peroxisome proliferator-activated receptor delta (PPARd) signaling pathway - cell viability counter screen (AID 743211); note: nearly all actives have a fitted effect of over 55% in size
Method in brief: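 Luminescent ATP viability assay (CellTiter-Glo, 30 min RT) in UAS-bla HEK293H cells carrying the PPAR delta reporter construct, 3000 cells/well, after a 17 h compound treatment at 37 C.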

[11] = biological target: Peroxisome proliferator-activated receptor delta (Homo sapiens) (UniProt Q03181); test: qHTS assay to identify small molecule agonists of the peroxisome proliferator-activated receptor delta (PPARd) signaling pathway (AID 743212; calls by dose curve)
Peroxisome proliferator-activated receptor delta (Homo sapiens), sequence (Q03181 whole entry, looked up): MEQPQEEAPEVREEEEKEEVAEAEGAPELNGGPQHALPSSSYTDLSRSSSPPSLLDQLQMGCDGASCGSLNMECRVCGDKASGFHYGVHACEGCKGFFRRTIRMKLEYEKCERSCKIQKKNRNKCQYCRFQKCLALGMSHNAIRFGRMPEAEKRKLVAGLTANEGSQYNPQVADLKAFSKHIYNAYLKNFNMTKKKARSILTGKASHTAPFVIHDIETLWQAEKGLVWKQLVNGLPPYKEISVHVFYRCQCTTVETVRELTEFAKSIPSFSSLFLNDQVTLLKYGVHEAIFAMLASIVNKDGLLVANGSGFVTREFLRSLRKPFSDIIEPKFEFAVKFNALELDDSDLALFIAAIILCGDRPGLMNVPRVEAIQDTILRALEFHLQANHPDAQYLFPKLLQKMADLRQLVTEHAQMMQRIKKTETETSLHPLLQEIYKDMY
Method in brief: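 A PPARd-bla HEK293H line with beta-lactamase under an Upstream Activator Sequence is treated with compounds at 37 C. Substrate loading for 2 h at room temperature precedes the fluorescence measurement.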

[12] = qHTS assay to identify small molecule antagonists of the peroxisome proliferator-activated receptor delta (PPARd) signaling pathway - cell viability counter screen (AID 743213); note: nearly all actives have a fitted effect of over 50% in size
Method in brief: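 In this counter screen, HEK293H cells carrying a UAS-beta-lactamase reporter are co-treated with test compounds and 300 nM L165041 (final) for 17 h at 37 C; cell viability is quantified by CellTiter-Glo luminescence.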

[13] = biological target: Peroxisome proliferator-activated receptor delta (Homo sapiens) (UniProt Q03181); test: qHTS assay to identify small molecule antagonists of the peroxisome proliferator-activated receptor delta (PPARd) signaling pathway (AID 743215; active = well fitted inhibition curve with a large enough effect in the signal ratio in the repeat runs, not every such curve was filed as active; the % refers to the signal ratio;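 note: cells stimulated with agonist L165041 at 300 nM final during compound exposure; series mostly up to about 62 µM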)
Method in brief: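 PPARd-bla HEK293H cells (UAS-bla reporter) preincubated 5 h, then given compound plus 300 nM final L165041 agonist for 17 h at 37 C. Beta-lactamase activity read by LiveBLAzer B/G FRET substrate fluorescence after 2 h at room temperature.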

[14] = qHTS assay to identify small molecule agonists of the farnesoid-X-receptor (FXR) signaling pathway - cell viability counter screen (AID 743218); note: nearly all actives have a fitted effect of over 45% in size
Method in brief: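 FXR-UAS-bla HEK 293T cells exposed to compounds for 16 h at 37C. Cytotoxicity read in the same wells by CellTiter-Glo luminescence after 30 min at room temperature, following the beta-lactamase FRET read.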

[15] = qHTS assay to identify small molecule antagonists of the farnesoid-X-receptor (FXR) signaling pathway - cell viability counter screen (AID 743221; active = well fitted cell-killing curve with a large enough effect in the repeat runs, not every such curve was filed as active; note: nearly all actives have a fitted effect of over 50% in size)
Method in brief: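 In GeneBLAzer FXR-UAS-bla HEK 293T cells stimulated with 50 uM chenodeoxycholic acid (final), compounds acted for 16 h at 37 C. Viability was assessed afterwards by CellTiter-Glo luminescence.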

[16] = biological target: Vitamin D3 receptor (Homo sapiens) (UniProt P11473); test: qHTS assay to identify small molecule agonists of the vitamin D receptor (VDR) signaling pathway (AID 743222; calls by dose curve)
Vitamin D3 receptor (Homo sapiens), sequence (P11473 whole entry, looked up): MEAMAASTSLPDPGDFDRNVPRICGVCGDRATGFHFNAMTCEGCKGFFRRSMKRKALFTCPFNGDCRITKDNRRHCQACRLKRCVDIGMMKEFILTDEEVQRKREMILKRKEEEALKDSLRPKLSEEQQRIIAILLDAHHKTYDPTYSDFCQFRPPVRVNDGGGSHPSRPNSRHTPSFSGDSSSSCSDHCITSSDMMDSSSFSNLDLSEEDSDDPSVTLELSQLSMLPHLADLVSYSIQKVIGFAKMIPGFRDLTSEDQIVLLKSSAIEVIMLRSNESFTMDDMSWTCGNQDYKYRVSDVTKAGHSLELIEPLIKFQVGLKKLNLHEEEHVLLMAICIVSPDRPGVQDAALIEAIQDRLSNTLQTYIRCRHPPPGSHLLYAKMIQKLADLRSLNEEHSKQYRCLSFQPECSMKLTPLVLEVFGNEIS
Method in brief: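 VDR-bla cells plated 4 h at 37 C, then exposed to compounds for 16 h at 37 C. Beta-lactamase reporter activity measured by fluorescence after 2 h room-temperature loading with LiveBLAzer B/G FRET substrate.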

[17] = biological target: Vitamin D3 receptor (Homo sapiens) (UniProt P11473); test: qHTS assay to identify small molecule antagonists of the vitamin D receptor (VDR) signaling pathway (AID 743223; active = well fitted inhibition curve with a large enough effect in the signal ratio in the repeat runs, not every such curve was filed as active; the % refers to the signal ratio)
Method in brief: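 Agonist 1alpha,25-dihydroxyvitamin D3 (3 nM in well) was added with each compound to VDR-bla cells preincubated 4 h. Cells stood 16 h at 37C, then FRET substrate 2 h at room temperature; fluorescence intensity recorded.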

[18] = biological target: Bile acid receptor (Homo sapiens) (UniProt Q96RI1); test: qHTS assay to identify small molecule antagonists of the farnesoid-X-receptor (FXR) signaling pathway (AID 743217; active = well fitted inhibition curve with a large enough effect in the signal ratio in the repeat runs, not every such curve was filed as active; the % refers to the signal ratio)
Bile acid receptor (Homo sapiens), sequence (Q96RI1 whole entry, looked up): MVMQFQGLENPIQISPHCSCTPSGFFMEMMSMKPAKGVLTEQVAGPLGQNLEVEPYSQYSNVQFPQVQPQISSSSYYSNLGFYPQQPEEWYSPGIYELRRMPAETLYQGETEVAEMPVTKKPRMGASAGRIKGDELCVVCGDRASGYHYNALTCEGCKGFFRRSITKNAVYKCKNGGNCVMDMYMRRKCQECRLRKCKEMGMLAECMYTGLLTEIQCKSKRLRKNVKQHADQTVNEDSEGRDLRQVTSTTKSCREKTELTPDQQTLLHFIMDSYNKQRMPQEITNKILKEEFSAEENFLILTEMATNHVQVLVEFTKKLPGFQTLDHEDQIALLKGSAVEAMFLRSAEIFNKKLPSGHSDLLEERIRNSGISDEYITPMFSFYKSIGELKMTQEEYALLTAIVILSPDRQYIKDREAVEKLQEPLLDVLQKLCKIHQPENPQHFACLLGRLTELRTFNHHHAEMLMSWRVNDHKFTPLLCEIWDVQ
Method in brief: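 FXR-UAS-bla HEK 293T cells (beta-lactamase reporter) given compound plus chenodeoxycholic acid (50 uM final), 16 h at 37C. LiveBLAzer B/G FRET substrate added for 2 h at room temperature; fluorescence read.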

[19] = qHTS assay for small molecule agonists of the antioxidant response element (ARE) signaling pathway - cell viability counter screen (AID 743203; calls by dose curve; note: nearly all actives have a fitted effect of over 55% in size)
Method in brief: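 ARE-bla HepG2 cells were plated, rested 5 h at 37C/5% CO2, then exposed to compounds in DMSO for 16 h. Viability was read as CellTiter-Glo luminescence after 30 min at room temperature, in the same wells as the ARE screen.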

Row | Compound | Potency [1] | Potency [2] | Potency [3] | Potency [4] | Potency [5] | Potency [6] | Potency [7] | outcome [8] | outcome [9] | Potency [10] | outcome [11] | Potency [12] | outcome [13] | Potency [14] | outcome [15] | outcome [16] | Potency [17] | Potency [18] | Potency [19]
1 | Cc1c(N(C)CS(=O)(=O)O)c(=O)n(-c2ccccc2)n1C | inactive | inactive | inactive | inactive | inactive | inactive | inactive | inactive | inactive | inactive | inactive | inactive | inactive | inactive | inactive | inactive | inactive | – | –
2 | COc1cc(C=O)ccc1O | inactive | inactive | inactive | inactive | inactive | inactive | inactive | inactive | – | inactive | inactive | inactive | inactive | inactive | inactive | inactive | inactive | inactive | –
3 | N[C@@H](Cc1c[nH]c2ccc(O)cc12)C(=O)O | inactive | 9.44 µM (active) and 5.29 µM (active) | inactive | inactive | inactive | inactive | inactive | inactive | – | inactive | inactive | inactive | inactive | inactive | inactive | inactive | inactive | – | –
4 | COc1cc2c(c(OC)c1OC)-c1ccc(OC)c(=O)cc1[C@@H](NC(C)=O)CC2 | inactive | inactive | inactive | inactive | inactive | inactive | – | inactive | inactive | inactive | – | inactive | – | inactive | inactive | inactive | – | – | –
5 | CC(O)COc1ccccc1 (configuration not stated) | inactive | inactive | inactive | inactive | inactive | inactive | inactive | inactive | inactive | inactive | inactive | inactive | inactive | inactive | inactive | inactive | inactive | inactive | –
6 | COC1=CC(=O)C[C@@H](C)[C@]12Oc1c(Cl)c(OC)cc(OC)c1C2=O | inactive | inactive | inactive | inactive and 48.5 µM (active) | 19.5 µM (active) | inactive | – | inactive | inactive | inactive | inactive | inactive | – | inactive | inactive | inactive | – | inactive | inactive
7 | Oc1cccc(O)c1 | inactive | inactive | inactive | inactive | inactive | inactive | inactive | inactive | inactive | inactive | inactive | inactive | inactive | inactive | inactive | inactive | inactive | inactive | –
8 | COCC(C)N (configuration not stated) | inactive | inactive | inactive | inactive | inactive | inactive | inactive | inactive | – | inactive | inactive | inactive | inactive | inactive | inactive | inactive | inactive | inactive | –
9 | CCCCOC(=O)CCCCCCCCC(=O)OCCCC | inactive | inactive | inactive | inactive | inactive | inactive | inactive | inactive | – | inactive | – | inactive | – | inactive | inactive | inactive | inactive | – | –
10 | COCCOCCOC | inactive | inactive | inactive | inactive | inactive | inactive | inactive | inactive | inactive | inactive | inactive | inactive | inactive | inactive | inactive | inactive | inactive | inactive | –
11 | COc1cc(O)c(C(=O)c2ccccc2)cc1S(=O)(=O)O | inactive | inactive | inactive | inactive | inactive | inactive | inactive | inactive | inactive | inactive | inactive | inactive | inactive | inactive | inactive | inactive | inactive | inactive | –
12 | Nc1cccc(N)c1 | inactive | 54.4 µM (active) | inactive | inactive | inactive | inactive | inactive | inactive | inactive | inactive | – | inactive | – | inactive | inactive | inactive | inactive | inactive | –
13 | OCCCc1ccccc1 | inactive | inactive | inactive | inactive | inactive | inactive | inactive | inactive | – | inactive | inactive | inactive | inactive | inactive | inactive | inactive | inactive | – | –
14 | OC[C@@H](O)[C@@H](O)[C@H](O)[C@H](O)CO | inactive | inactive | inactive | inactive | inactive | inactive | inactive | inactive | inactive | inactive | – | inactive | – | inactive | inactive | inactive | inactive | – | –
15 | O=C(O)CCCCC1CCSS1 (configuration not stated) | inactive | inactive | inactive | inactive | inactive | inactive | – | inactive | inactive | inactive | inactive | inactive | inactive | inactive | inactive | inactive | inactive | – | inactive
16 | C#C[C@]1(O)CC[C@H]2[C@@H]3CCC4=CC(=O)CC[C@@H]4[C@H]3CC[C@@]21CC | inactive | inactive | inactive | inactive | inactive | inactive | 48.6 µM (active) | inactive | – | inactive | inactive | inactive | inactive | inactive | inactive | inactive | inactive | – | –
17 | CC1(C)O[C@@H]2[C@@H](CO[C@@]3(COS(N)(=O)=O)OC(C)(C)O[C@@H]23)O1 | inactive | inactive | inactive | inactive | inactive | inactive | inactive | inactive | inactive | inactive | – | inactive | – | inactive | inactive | inactive | inactive | – | –
